Only some compounds are listed: those with a hit (about 3.1% of all), similar ones and a draw of the others.
MEKK3 PB1 HTS = MEKK3-MEK5 PB1 interaction, increase or decrease. Q99759. 290,000 tested, 1.4% active. binding response (% of control), % at 10 µM. bead-based flow cytometry, Alexa488-MEK5 binding to MEKK3; actives lie on both sides; 0 = blocked by unlabeled MEK5, 100 = vehicle;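 active means binding response more than 3 SD above or below the average of its plate-row segment, actives on both sides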;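 further: Alexa488 bead fluorescence after subtracting the streptavidin-only scavenger bead signal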
UBC13 inh = blocks human UBC13 polyubiquitin chain formation; P61088; TR-FRET; inhibition, % at 20 µM; 330,000 tested, 0.47% active; in the data active means inhibition above about 45%, passing the limit was not always enough
Target sequence (P61088 whole entry, looked up): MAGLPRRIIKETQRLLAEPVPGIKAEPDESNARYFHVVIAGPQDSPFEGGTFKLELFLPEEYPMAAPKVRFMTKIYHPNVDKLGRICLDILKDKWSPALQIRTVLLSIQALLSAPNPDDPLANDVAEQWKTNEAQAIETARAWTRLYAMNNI
PREPL inh = inhibits the human prolyl oligopeptidase-like enzyme; recombinant PREPL, fluorescence polarization activity-based probe; inhibition, % at 5.96 µM; 320,000 tested, 0.68% active; Q4J6C6; AID 2751
MEKK2wt PB1 HTS = raises or lowers MEK5 binding to wildtype human MEKK2 PB1 domain | Q9Y2U5 | bead flow cytometry, Alexa488-MEK5 binding to MEKK2 WT; actives lie on both sides | binding response (% of control), % at 10 µM | 290,000 tested, 1.1% active | AID 1531; in the data active means binding response below about 67% or above about 130%
MEKK2 mut-MEK5 = signal of MEK5 binding to mutant human MEKK2 PB1 domain; bead flow cytometry, Alexa488-MEK5 binding to MEKK2 mutant; percent response, % at 10 µM; 290,000 tested, 0.35% active; AID 1530; in the data active means percent response above about 24%, passing the limit was not always enough
ATG4B inh = inhibitors of human ATG4B cysteine protease; ATG4B cleavage of LC3-PLA2, NBD-HPC fluorescence, 1 h; AID 504462; 340,000 tested, 0.51% active; inhibition, % at 8.33 µM; Q9Y4P1; in the data active means inhibition above about 40%
Target sequence (Q9Y4P1 whole entry, looked up): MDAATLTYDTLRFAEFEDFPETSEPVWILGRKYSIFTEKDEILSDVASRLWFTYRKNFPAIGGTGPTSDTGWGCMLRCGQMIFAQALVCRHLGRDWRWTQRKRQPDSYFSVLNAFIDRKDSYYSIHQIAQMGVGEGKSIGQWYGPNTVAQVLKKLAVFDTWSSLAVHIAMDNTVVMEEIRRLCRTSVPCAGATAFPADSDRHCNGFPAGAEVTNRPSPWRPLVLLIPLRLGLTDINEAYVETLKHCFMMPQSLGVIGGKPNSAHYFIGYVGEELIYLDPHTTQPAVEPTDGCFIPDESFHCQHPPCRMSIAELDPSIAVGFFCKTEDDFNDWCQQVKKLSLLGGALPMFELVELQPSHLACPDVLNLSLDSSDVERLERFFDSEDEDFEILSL
PREPL inh cf = human PREPL inhibition, confirmation; shares compounds with PREPL inh; recombinant PREPL, fluorescence polarization activity probe; inhibition, % at 5.96 µM; 2,000 tested, 67% active
Large screens that a line does not name were inactive (follow-up assays come after a bar, where shown). Unless noted, no stated cut-off is given here; in the data, active means inhibition above about 43%; inactive means the rest.

COc1ccc(C(O)(c2ccccc2OC)C(CN2CCOCC2)c2ccccc2)cc1 (stereo not given)	none
COCCCNC(=O)c1c(NC(=O)c2cccs2)sc2c1CCCC2	PREPL inh 43.7 | PREPL inh cf inactive
O=C(COC(=O)CCc1c[nH]c2ccccc12)Nc1cc([N+](=O)[O-])ccc1Cl	PREPL inh 46.5 | PREPL inh cf inactive
CC(NC(=O)c1ccc(NC(=O)CC2SC(N3CCCC3)=NC2=O)cc1)c1ccccc1 (stereo not given)	none (no result: MEKK3 PB1 HTS, MEKK2wt PB1 HTS, MEKK2 mut-MEK5)
Oc1ccc(/C=N/Nc2nc(-c3cccnc3)nc3ccccc23)c(O)c1	PREPL inh 57.7 | PREPL inh cf inactive
Nc1[nH]n2c(=O)c3c(nc2c1N=Nc1ccccc1)CCCC3	PREPL inh 64.4 | PREPL inh cf 60.2
CCOc1ccc2c(ccc(/C=C/c3cc(C)c4cccnc4c3O)[n+]2C)c1	none (no result: MEKK3 PB1 HTS, UBC13 inh, PREPL inh, MEKK2wt PB1 HTS, MEKK2 mut-MEK5)
Cc1ccc(C(=O)N/C(=C\c2ccc(-c3ccccc3[N+](=O)[O-])o2)C(=O)NCCN(C)C)cc1	none
CCCN1CCN(CC(=O)Nc2nnc(CC)s2)CC1	none
CCOc1cc(N2CCOCC2)c(OCC)cc1NC(=O)CN1C(=O)NC(Cc2ccccc2)C1=O (stereo not given)	PREPL inh 54.1 | PREPL inh cf 56.0
COc1cc(NC(=O)c2sc(C)nc2C)c(OC)cc1NC(=O)c1ccccc1	none
Fc1cccc(CCN2CCNC[C@@H]2CC2CCCCC2)c1	PREPL inh 43.8 (no result: MEKK3 PB1 HTS, MEKK2wt PB1 HTS, MEKK2 mut-MEK5) | PREPL inh cf inactive
CCn1c(=O)c(C(=O)Nc2ccc(C)cc2C)c(O)c2ccccc21	PREPL inh 46.9 | PREPL inh cf inactive
CC(=O)Nc1ccc(C(=O)Cn2c3[n+](c4c(F)c(F)ccc42)CCCCC3)cc1	PREPL inh 47 | PREPL inh cf 56
CCCn1c(=N)n(CC(O)COc2ccc(C)cc2)c2ccccc21 (stereo not given)	none
CC(C)CN(C(=O)COC(=O)c1ccc(-c2ccccc2)cc1)C1CCS(=O)(=O)C1 (stereo not given)	PREPL inh 48.1 | PREPL inh cf inactive
NC(=O)[C@@H]1CCCNc2c(I)cc([N+](=O)[O-])cc2C(=O)N[C@@H](CCCN=C(N)N)C(=O)N[C@@H](CCCN=C(N)N)C(=O)N1	PREPL inh 61.0 (no result: ATG4B inh) | PREPL inh cf 58.8
O=C(NCCCc1ccccn1)C1CCC(=O)N(Cc2cccc(F)c2)C1 (stereo not given)	none
C(=N\Nc1nc2ccccc2[nH]1)/c1c[nH]c2ccccc12	PREPL inh 49.1, MEKK2wt PB1 HTS 155.0 | PREPL inh cf 54.1
CCC(=O)c1cc2c(C)cc(=O)oc2c(C)c1OC(C)=O	none
O=C(c1cccc([N+](=O)[O-])c1)N1CCN(c2ccc(Cl)cc2)CC1	PREPL inh 51.4 | PREPL inh cf inactive
COc1ccc(-c2cn3c(C)c(C(=O)N4CCc5ccccc5C4)sc3n2)cc1	PREPL inh 50.4 | PREPL inh cf inactive
N#C/C(=C\C1CC2C=CC1C2)c1nc2ccccc2[nH]1 (stereo not given)	PREPL inh 48.0 | PREPL inh cf inactive
CCOc1cc(N2CCOCC2)c(OCC)cc1NC(=O)Cc1ccccc1	none
CN(CC(O)COCc1ccccc1F)C1CCCCC1 (stereo not given)	PREPL inh 43.7 | PREPL inh cf inactive
Cc1c(O)ccc(/C=N/Nc2nc(-c3cccnc3)nc3ccccc23)c1O	PREPL inh 72.3 | PREPL inh cf 72.3
COc1ccc2[nH]c3c(N4CCC(O)(c5cccc(C(F)(F)F)c5)CC4)ncnc3c2c1	PREPL inh 49.7 | PREPL inh cf 45.1
COc1ccc(-c2[nH]nc3c2C(c2ccccc2OC(=O)N2CCOCC2)C(C#N)=C(N)O3)cc1 (stereo not given)	none
N#C/C(=C/c1ccc(O)c(O)c1)c1nc2ccccc2[nH]1	PREPL inh 59.7 | PREPL inh cf 47.5
Oc1ccc(/C=N/Nc2ccnc3cc(Cl)ccc23)cc1O	PREPL inh 54.5 | PREPL inh cf inactive
O=[N+]([O-])c1ccccc1CSc1ccccn1	none
N#C/C(=C\c1ccc(OC(=O)c2cccs2)cc1)c1nc2ccccc2[nH]1	PREPL inh 55.3 | PREPL inh cf inactive
O=C(Oc1ccc(OC(=O)c2ccco2)c(S(=O)(=O)c2ccc(Br)cc2)c1)c1ccco1	PREPL inh 94.2 | PREPL inh cf 93.4
CCCCCCOc1ccc(/C(N)=N/O)cc1	none
Cc1cccnc1CCNCc1c(C(=O)N2C[C@@H](C)O[C@@H](C)C2)nc2ccc(Cl)cn12	none
COc1ccc(C(=O)N/N=C\c2coc3ccc(Cl)cc3c2=O)cc1	none
COc1ccc(CN2CCN(c3cc(C)nc4c5c(C)cc(C)nc5nn34)CC2)cc1F	PREPL inh 46 | PREPL inh cf inactive
COc1ccc2cc(C(=O)C3CCCN(C(=O)C4=NN(C)C(=O)CC4)C3)ccc2c1 (stereo not given)	PREPL inh 43.5 | PREPL inh cf inactive
Cc1cc[n+](CC(=O)c2cccc([N+](=O)[O-])c2)c2ccccc12	PREPL inh 44.8 | PREPL inh cf inactive
O=C(C[n+]1ccc2ccccc2c1)c1cccc2ccccc12	PREPL inh 51.7 | PREPL inh cf inactive
NC(=O)c1ccc(N=Nc2c(O)c3ccccc3[nH]c2=O)cc1	none (no result: ATG4B inh)
CC(C)(C)[C@@H]1COC(=O)[C@H](Cc2ccc(F)cc2)C/C=C\C[C@@H](CC(=O)N(CCO)Cc2ccccc2)C(=O)N1	PREPL inh 48.1 (no result: MEKK3 PB1 HTS, MEKK2wt PB1 HTS, MEKK2 mut-MEK5) | PREPL inh cf 46.0
Oc1ccc(N=Nc2ccccc2-c2nn[nH]n2)c(O)c1	PREPL inh 51.0 | PREPL inh cf 53.3
N#Cc1ccc(CN2CCN(C(=O)c3ccc(S(=O)(=O)NCc4ccco4)cc3)CC2)cc1	PREPL inh 50.4 (no result: MEKK3 PB1 HTS, MEKK2wt PB1 HTS, MEKK2 mut-MEK5) | PREPL inh cf inactive
Cc1cc(/C=N/NC(N)=S)c(C)n1-c1ccc(Br)cc1	PREPL inh 53.5 | PREPL inh cf 45.3
Nc1cc([N+](=O)[O-])cc2oc(-c3ccccc3)cc12	PREPL inh 52.8 | PREPL inh cf 54.3
O=C(NCc1cnc2ccccn12)C1CCC(=O)N(Cc2cccc(F)c2)C1 (stereo not given)	none
CCN1CCN(c2ccc(S(=O)(=O)N3CCCCC3)cc2NC(=O)COc2cc(C)ccc2Cl)CC1	none (no result: MEKK3 PB1 HTS, MEKK2wt PB1 HTS, MEKK2 mut-MEK5)
Cc1ccc(C)c(NC(=O)C(Sc2nc3ccc(C)cc3[nH]2)c2ccccc2)c1 (stereo not given)	none
CC(C)(C)[C@@H]1COC(=O)[C@@H](Cc2ccc(F)cc2)CC/C=C\C[C@@H](CC(=O)N(CCO)Cc2ccccc2)C(=O)N1	PREPL inh 54.7 (no result: MEKK3 PB1 HTS, MEKK2wt PB1 HTS, MEKK2 mut-MEK5) | PREPL inh cf 49.8
O=C(c1cccc(C(F)(F)F)c1)N1CCc2c([nH]c3ccccc23)C1C(F)(F)F (stereo not given)	none

Screens from PubChem BioAssay.
